A short description of assay [1]: Nuclear factor erythroid 2-related factor 2/antioxidant responsive element (Nrf2/ARE) small molecule agonists: qHTS cell viability counter screen in human keratinocytes (AID 1919968; active = well fitted curve in the direction sought with a large enough effect in the repeat runs; an effect the other way counts as inactive or inconclusive; also: nearly all actives have a fitted effect of over 55% in size; also: potency is read from the fitted curve at half-maximal effect). A digest of the protocol: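 In human HaCaT keratinocytes stably expressing an ARE-driven luciferase, compound exposure lasted 23 h at 37 C under 5% CO2. Viable cells are quantified with a protease-based fluorogenic reagent (CellTiter-Fluor) read 1 h after addition.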

Assay [2] can be described thus: Nuclear factor erythroid 2-related factor 2/antioxidant responsive element (Nrf2/ARE) small molecule agonists: luciferase reporter gene qHTS assay in human keratinocytes (AID 1919969). Also: nearly all actives have a fitted effect of over 35% in size.
For assay [3], the target named is Gonadotropin-releasing hormone receptor (Homo sapiens) (UniProt P30968). The experiment in a line: Human gonadotropin-releasing hormone receptor (GnRHR) small molecule agonists, calcium flux assay in GnRHR-HEK293 cells (AID 1920063). Also: nearly all actives have a fitted effect of over 35% in size. The procedure, abridged:
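Intracellular calcium rise is the read-out: engineered human GnRHR HEK293 cells, dye-loaded, are exposed to DMSO-dissolved compounds and fluorescence at Ex/Em 480/540 is tracked for 3 min.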

In assay [4] the target is KiSS-1 receptor (Homo sapiens) (UniProt Q969F8). The experiment in a line: Human kisspeptin (KISS1R) small molecule agonists, calcium flux assay in KISS1R-HEK293 cells (AID 1920064; active = well fitted curve in the direction sought with a large enough effect in the repeat runs; an effect the other way counts as inactive or inconclusive). The procedure, abridged:
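Concentration-response testing used 15 concentrations in triplicate on human KISS1R-expressing HEK293 cells. Calcium-dependent fluorescence (Ex/Em 480/540) was followed kinetically for 3 min after compound transfer.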

The nature of assay [5]: p53 small molecule agonists, cell-based qHTS assay with human liver microsomes (AID 1963577). A digest of the protocol:
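Fluorescence of the beta-lactamase reporter in p53RE-bla cells, detected with LiveBLAzer substrate (2 h, room temperature, dark), served as the read-out after 16 h compound exposure at 37 C with human liver microsomes and NADPH, each 0.5 mg/mL final.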
(In general: Quantitative high-throughput screening tests each substance at several concentrations.)

Assay [6] is described as follows: p53 small molecule agonists, cell-based qHTS assay with rat liver microsomes (AID 1963578). The procedure, abridged:
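Cells carrying a p53 response element–beta-lactamase reporter were plated and rested 5 h, then dosed with compound in DMSO plus rat liver microsomes and NADPH, each at 0.5 mg/mL final. After 16 h at 37 C, LiveBLAzer substrate was added for 2 h.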

Assay [7] is described as follows: p53 small molecule agonists, cell-based qHTS assay with human liver microsomes: qHTS cell viability counter screen (AID 1963579). Also: nearly all actives have a fitted effect of over 45% in size. Also: potency is read from the fitted curve at half-maximal effect. The procedure, abridged: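 Cytotoxicity counter screen: p53RE-bla, 4,000 cells/well; 5 h settle, 37 C/5% CO2; cpd + HLM 0.5 mg/mL + NADPH 0.5 mg/mL (final); 16 h, 37 C; CellTiter-Glo, 30 min RT, luminescence.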
The nature of assay [8]: p53 small molecule agonists, cell-based qHTS assay with rat liver microsomes: qHTS cell viability counter screen (AID 1963580). Also: nearly all actives have a fitted effect of over 45% in size. Also: potency is read from the fitted curve at half-maximal effect. The procedure, abridged:
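Luminescent ATP readout (CellTiter-Glo, 30 min at room temperature) reports viability of p53RE-bla HCT-116 cells after 16 h at 37 C with test compounds under metabolic activation by rat liver microsomes and NADPH at 0.5 mg/mL final each.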

Assay [9] is described as follows: p53 small molecule agonists, cell-based qHTS assay: qHTS cell viability counter screen (AID 1963581). Also: nearly all actives have a fitted effect of over 45% in size. Also: potency is read from the fitted curve at half-maximal effect. A digest of the protocol: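 Luminescence from CellTiter-Glo, reflecting ATP content, serves as the cytotoxicity measure; it is taken after the 2 h reporter substrate step in HCT-116 p53RE-bla cells dosed for 16 h at 37 C.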
The nature of assay [10]: p53 small molecule agonists, cell-based qHTS assay (AID 1963582; active = well fitted activation curve with a large enough effect in the signal ratio in the repeat runs, not every such curve was filed as active; the % refers to the signal ratio). A digest of the protocol: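 After plating, p53RE-bla cells sat 5 h in the incubator; compounds or DMSO vehicle were pinned in; a 16 h incubation at 37 C followed; FRET substrate was added and, 2 h later at RT, fluorescence was measured.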
Assay [11] addresses 5-hydroxytryptamine receptor 2A (Homo sapiens) (UniProt P28223). Put plainly: 5-hydroxytryptamine receptor 2A (HTR2A) small molecule agonists, cell-based qHTS assay (AID 1963587). Also: nearly all actives have a fitted effect of over 30% in size. Also: potency is read from the fitted curve at half-maximal effect. The procedure, abridged:
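HTR2A-CHO cells, plated 18 h at 37 C/5% CO2, dye-loaded 1 h at 37 C; compounds in DMSO added by pin tool (agonist mode). Intracellular calcium flux read as kinetic fluorescence on FDSS over 2 min at 1 s intervals.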

For assay [12], the target named is Muscarinic acetylcholine receptor M1 (Homo sapiens) (UniProt P11229). The experiment in a line: Cholinergic receptor muscarinic 1 (CHRM1) small molecule agonists, cell-based qHTS assay (AID 1963589). Also: nearly all actives have a fitted effect of over 35% in size. The procedure, abridged:
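Fluorescent calcium dye reports M1 activation in stably transfected CHO cells. Compounds, 15 concentrations, added after 1 h dye loading at 37 C; kinetic reading at 1 sec intervals.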

Assay [13] can be described thus: cAMP Responsive Elements (CRE) small molecule agonists, cell-based qHTS assay (AID 1963590). A digest of the protocol:
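Compound exposure lasted 3 h at 37 C/5% CO2 in CRE-bla HEK 293T cells grown in assay medium with 10% dialyzed FBS and 25 mM HEPES. Reporter signal came from LiveBLAzer B/G FRET substrate, 2 h, room temperature.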

Assay [14] is described as follows: cAMP Responsive Elements (CRE) small molecule antagonists, cell-based qHTS assay (AID 1963591; active = well fitted inhibition curve with a large enough effect in the signal ratio in the repeat runs, not every such curve was filed as active; the % refers to the signal ratio). A digest of the protocol:
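Stimulation used NKH477 at a final 0.25 uM for 3 h in compound-treated CRE-bla HEK293T cells, seeded 18 h beforehand. Reporter activity was measured with LiveBLAzer B/G FRET substrate after 2 h at room temperature.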

Assay [15] addresses Beta-2 adrenergic receptor (Homo sapiens) (UniProt P07550). The experiment in a line: Adrenergic beta2 receptor (ADRB2) small molecule antagonists, cell-based qHTS assay (AID 1963592). Also: series mostly up to about 92 µM; nearly all actives have a fitted effect of over 50% in size. The procedure, abridged: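 Assay format: CHO-ADRB2 cells, 18-20hr seeding at 37C/5% CO2, then compound plus 1nM isoproterenol agonist mix for 0.5hr RT. Homogeneous time-resolved fluorescence cAMP detection after 1hr, expressed as 665/615 nm ratio.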

For assay [16], the target named is D(2) dopamine receptor (Homo sapiens) (UniProt P14416). The experiment in a line: Dopamine D2 receptor (DRD2) small molecule agonists, cell-based qHTS assay (AID 1963594). Also: nearly all actives have a fitted effect of over 35% in size. The procedure, abridged:
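HEK293 cells stably expressing DRD2 were cultured 24 h at 37 C, then given Ro20-1724 (0.1 mM final) and compounds for 10 min at room temperature. NKH477 (200nM) was then added for 30 min. cAMP was read by HTRF.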

Assay [17] shares this target. The experiment in a line: Dopamine D2 receptor (DRD2) small molecule antagonists, cell-based qHTS assay (AID 1963595; active = well fitted inhibition curve with a large enough effect in the signal ratio in the repeat runs, with a control signal flat; the % refers to the signal ratio; also: potency is read from the fitted curve at half-maximal effect). A digest of the protocol:
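HEK293 cells stably expressing DRD2, preincubated with 0.1 mM Ro20-1724 and compounds 10 min, were stimulated with 200 nM NKH477 plus 12 nM quinpirole for 30 min at room temperature; cAMP measured by HTRF (665/620 nm).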

Assay [18] has as its target Muscarinic acetylcholine receptor M1 (Homo sapiens) (UniProt P11229). The experiment in a line: Cholinergic receptor muscarinic 1 (CHRM1) small molecule antagonists, cell-based qHTS assay (AID 1963588). Also: nearly all actives have a fitted effect of over 40% in size. A digest of the protocol: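 Compounds were tested at 15 concentrations in three independent runs. Dye-loaded CHRM1-CHO cells were exposed 5 min at room temperature before stimulation by acetylcholine added at 50nM. Intracellular calcium was read kinetically on FDSS for 3 min.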

In assay [19] the target is 5-hydroxytryptamine receptor 2A (Homo sapiens) (UniProt P28223). The experiment in a line: 5-hydroxytryptamine receptor 2A (HTR2A) small molecule antagonists, cell-based qHTS assay (AID 1963586). Also: nearly all actives have a fitted effect of over 45% in size. The procedure, abridged:
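CHO cells stably expressing human HTR2A were plated for 18 h at 37 C, then loaded with calcium dye for 1 h. Compounds were preincubated 5 min at room temperature before DOI (4 nM solution) was added. Kinetic fluorescence was read for 3 min.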

Records with an inconclusive call do not appear. Active and inactive are the calls of the source. Unless noted, calls follow the shape of the full dose curve.

Sequence of Muscarinic acetylcholine receptor M1 (Homo sapiens) (P11229 whole entry, looked up): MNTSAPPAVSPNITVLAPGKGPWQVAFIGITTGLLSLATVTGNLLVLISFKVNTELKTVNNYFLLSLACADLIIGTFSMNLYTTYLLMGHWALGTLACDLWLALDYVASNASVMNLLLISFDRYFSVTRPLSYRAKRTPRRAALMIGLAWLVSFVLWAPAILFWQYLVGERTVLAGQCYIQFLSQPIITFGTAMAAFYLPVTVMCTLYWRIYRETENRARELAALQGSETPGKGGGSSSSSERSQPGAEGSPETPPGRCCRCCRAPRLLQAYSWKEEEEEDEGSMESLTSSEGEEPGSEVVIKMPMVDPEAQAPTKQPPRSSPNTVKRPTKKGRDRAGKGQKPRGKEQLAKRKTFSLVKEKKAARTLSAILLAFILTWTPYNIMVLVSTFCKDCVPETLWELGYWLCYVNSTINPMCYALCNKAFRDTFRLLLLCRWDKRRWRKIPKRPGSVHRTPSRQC
Sequence of Gonadotropin-releasing hormone receptor (Homo sapiens) (P30968 whole entry, looked up): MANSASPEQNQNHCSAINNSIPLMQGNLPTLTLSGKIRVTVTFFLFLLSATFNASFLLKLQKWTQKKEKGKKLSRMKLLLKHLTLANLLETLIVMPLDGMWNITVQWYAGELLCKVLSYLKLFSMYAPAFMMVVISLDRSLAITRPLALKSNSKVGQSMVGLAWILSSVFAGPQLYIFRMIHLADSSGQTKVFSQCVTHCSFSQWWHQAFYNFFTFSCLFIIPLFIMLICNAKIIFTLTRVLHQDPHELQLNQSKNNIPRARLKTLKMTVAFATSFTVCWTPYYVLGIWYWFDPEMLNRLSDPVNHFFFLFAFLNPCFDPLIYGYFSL
Sequence of KiSS-1 receptor (Homo sapiens) (Q969F8 whole entry, looked up): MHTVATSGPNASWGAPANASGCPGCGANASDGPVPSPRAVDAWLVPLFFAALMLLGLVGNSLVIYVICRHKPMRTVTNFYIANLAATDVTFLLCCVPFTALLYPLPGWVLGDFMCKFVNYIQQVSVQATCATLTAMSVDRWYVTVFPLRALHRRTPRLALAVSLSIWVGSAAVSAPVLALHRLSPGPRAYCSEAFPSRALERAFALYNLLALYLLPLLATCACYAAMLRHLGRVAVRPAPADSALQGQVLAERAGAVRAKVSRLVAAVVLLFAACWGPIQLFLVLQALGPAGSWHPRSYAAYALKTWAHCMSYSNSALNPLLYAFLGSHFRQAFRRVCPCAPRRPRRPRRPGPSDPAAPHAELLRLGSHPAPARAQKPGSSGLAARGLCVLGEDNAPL
Sequence of D(2) dopamine receptor (Homo sapiens) (P14416 whole entry, looked up): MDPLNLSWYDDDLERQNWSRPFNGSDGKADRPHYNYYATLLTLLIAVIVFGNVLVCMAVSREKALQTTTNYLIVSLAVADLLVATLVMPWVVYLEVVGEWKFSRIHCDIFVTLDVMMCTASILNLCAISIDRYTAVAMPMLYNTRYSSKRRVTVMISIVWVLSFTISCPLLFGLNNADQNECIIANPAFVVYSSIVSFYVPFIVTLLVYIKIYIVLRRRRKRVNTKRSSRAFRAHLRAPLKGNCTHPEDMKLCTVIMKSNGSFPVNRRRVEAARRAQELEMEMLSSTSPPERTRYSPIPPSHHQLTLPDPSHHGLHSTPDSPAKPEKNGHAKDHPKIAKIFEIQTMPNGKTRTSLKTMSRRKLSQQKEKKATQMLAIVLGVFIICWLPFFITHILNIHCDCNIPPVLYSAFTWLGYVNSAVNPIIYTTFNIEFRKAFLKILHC
Sequence of Beta-2 adrenergic receptor (Homo sapiens) (P07550 whole entry, looked up): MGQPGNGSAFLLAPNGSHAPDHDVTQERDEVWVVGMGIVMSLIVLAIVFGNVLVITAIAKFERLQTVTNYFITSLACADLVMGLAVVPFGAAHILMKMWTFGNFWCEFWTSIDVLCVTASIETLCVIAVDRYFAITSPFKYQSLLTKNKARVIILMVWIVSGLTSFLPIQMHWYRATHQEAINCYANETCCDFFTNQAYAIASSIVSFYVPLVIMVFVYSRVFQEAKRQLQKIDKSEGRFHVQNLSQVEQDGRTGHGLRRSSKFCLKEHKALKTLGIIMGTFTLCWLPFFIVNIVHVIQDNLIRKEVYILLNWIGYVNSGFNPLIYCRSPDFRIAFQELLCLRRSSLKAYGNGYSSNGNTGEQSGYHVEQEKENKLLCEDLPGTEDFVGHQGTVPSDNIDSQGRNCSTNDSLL
Sequence of 5-hydroxytryptamine receptor 2A (Homo sapiens) (P28223 whole entry, looked up): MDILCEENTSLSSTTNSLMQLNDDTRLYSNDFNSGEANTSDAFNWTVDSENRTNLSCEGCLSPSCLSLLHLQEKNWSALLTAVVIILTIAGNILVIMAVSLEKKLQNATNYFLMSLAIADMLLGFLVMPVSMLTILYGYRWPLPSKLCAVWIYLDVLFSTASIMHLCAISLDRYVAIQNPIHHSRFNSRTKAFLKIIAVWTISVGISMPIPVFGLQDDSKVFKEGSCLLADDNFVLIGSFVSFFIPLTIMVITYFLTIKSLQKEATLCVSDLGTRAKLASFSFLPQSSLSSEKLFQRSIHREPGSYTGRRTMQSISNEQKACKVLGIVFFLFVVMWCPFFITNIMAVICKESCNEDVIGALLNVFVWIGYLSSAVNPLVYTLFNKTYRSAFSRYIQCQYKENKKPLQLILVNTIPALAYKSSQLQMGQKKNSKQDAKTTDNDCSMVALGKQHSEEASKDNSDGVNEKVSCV

Consider `CN1Cc2cc(C(=O)N3CCC(C4CCNCC4)CC3)ccc2N[C@@H](CC(=O)O)C1=O`, for which the Potency result in [1], in assay [2], in [3], in assay [5], in assay [6] and in [7] was “inactive” each time. Also, the Potency result in [8], in assay [9], in [10], in assay [11], in [12] and in [13] was “inactive” throughout. The Potency entry in [14], in [15], in [16] and in assay [17] was “inactive” throughout. Also, the result in [4] was inactive.
As for `CN(C)CCN(C)CCN(C)C`, the Potency result in assay [1], in [2], in assay [3], in assay [5], in [6] and in [7] was “inactive” each time. Also, the Potency result in assay [8], in assay [9], in assay [10], in assay [11], in assay [18] and in [12] was “inactive” each time. For the same compound, the Potency result in [14], in assay [15], in assay [16] and in assay [17] was “inactive” in each case. For the same compound, in [4], the outcome was inactive.
Regarding `CCCCCCCC[P+](CCCCCCCC)(CCCCCCCC)CCCCCCCC`, the Potency was 4.83 µM (active) in assay [1]; 8.09 µM (active) in assay [7]; 20.3 µM (active) in assay [8]; 2.56 µM (active) in assay [9]; 24.4 µM (active) in assay [11]; 13.6 µM (active) in assay [17]. Besides, the Potency entry in assay [2], in [3], in assay [5], in assay [6], in assay [19] and in [18] was “inactive” in each case. Besides, the Potency result in assay [12], in [15] and in assay [16] was “inactive” in each case. In assay [4], the outcome was inactive.
Regarding `O=C(O)Cc1csc(-c2ccc(Cl)cc2)n1`, the Potency entry in [1], in [2], in assay [3], in assay [5], in [6] and in assay [7] was “inactive” in each case. For the same compound, the Potency entry in assay [8], in assay [9], in [19], in assay [18], in assay [12] and in assay [16] was “inactive” in each case. In addition, in assay [4], the outcome was inactive.
On to `C[C@@H]1C[C@H]2[C@@H]3CCC4=CC(=O)C=C[C@]4(C)[C@@]3(F)[C@@H](O)C[C@]2(C)[C@@]1(O)C(=O)COP(=O)(O)O`, for which the Potency entry in assay [1], in [2], in assay [3], in assay [5], in assay [6] and in assay [7] was “inactive” in each case. The Potency entry in [8], in assay [9], in [10], in assay [14], in assay [16] and in assay [17] was “inactive” throughout. Also, the outcome in assay [4] was inactive.
Regarding `O=C1OCCN1/N=C/c1ccc([N+](=O)[O-])o1`, the Potency entry in assay [1], in [2], in assay [3], in [5], in assay [6] and in assay [7] was “inactive” in each case. The Potency result in assay [8], in assay [9], in [10], in assay [13], in assay [14] and in assay [15] was “inactive” in each case. The Potency entry in assay [17] is “inactive”. In assay [4], the outcome was inactive.
Turning to `C[N+](C)(C)CCOC(=O)CCC(=O)OCC[N+](C)(C)C`, the Potency result in [1], in assay [2], in assay [3], in assay [5], in assay [6] and in [7] was “inactive” throughout. Further, the Potency entry in [8], in assay [9], in assay [13], in assay [14], in assay [15] and in assay [16] was “inactive” each time. Besides, the Potency entry in [17] was “inactive”. Moreover, the result in assay [4] was inactive.
Regarding `CC1(C)CC(N)CC(C)(C)N1`, the Potency result in assay [1], in assay [2], in assay [3], in assay [5], in assay [6] and in assay [7] was “inactive” throughout. The Potency entry in assay [8], in assay [9], in assay [10], in [19], in assay [11] and in [13] was “inactive” in each case. Also, the Potency result in assay [14], in assay [15], in [16] and in assay [17] was “inactive” each time. For the same compound, the result in assay [4] was inactive.

Values taken from PubChem BioAssay (Tox21).
